Most compounds without a hit are left out; they make up all but 15% or so of the library.
HCMV inh = human cytomegalovirus inhibition | HFF cells, HCMV-luciferase reporter, 72 h; stronger effect = lower value | activity change, negative = inhibition, % at 57.5 µM | 4.5% of 410,000 active | AID 1259415; in the data active = activity change below about -60%; inconclusive = no clear call, values can overlap the other calls; inactive = above about -39%
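Luciferase read-out from HCMV-luciferase-infected HFFs (MOI 1 PFU/cell) 72 h post infection at 37C; compounds added after 16 h cell attachment; activity normalized between buffer-only basal and Salinomycin (10uM) inhibitor controls.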
Sm TGR block = S. mansoni TGR enzyme inhibition. Q962Y6. purified TGR, DTNB reduction, TNB absorbance 405 nm. Potency, µM (doses to about 114 µM), actives largely listed as inhibitors. 3% of 360,000 active; note: nearly all actives have a fitted effect of over 60% in size
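Kinetic colorimetric format: TGR-catalysed, NADPH-driven DTNB reduction monitored via TNB absorbance. Enzyme dispensed at 20 nM; compound exposure 15 min at room temperature before reaction start.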
SARS PLpro yeast = blocks SARS-CoV papain-like protease in a yeast assay | S. cerevisiae expressing SARS-CoV PLpro, growth rescue | Potency, µM (highest dose often 32.9 µM), hits mostly activators | 0.19% of 330,000 active | AID 485353; calls by dose curve; note: nearly all actives have a fitted effect of over 55% in size
Pf growth 96h = inhibits malaria parasite growth, 96 h; 6.9% of 320,000 active; AID 504834; Potency, µM (series often up to 28.7 µM), hits mostly inhibitors; P. falciparum luciferase reporter growth, 96 h
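Delayed-death screen, second-generation endpoint: infected erythrocytes, 2% hematocrit, 0.05% parasitemia final; 96 hours at 37 C, 5% CO2; luciferase detection reagent; luminescence decrease equals reduced growth.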
Pf growth 48h = P. falciparum growth inhibition at 48 hours (one generation); P. falciparum luciferase growth in erythrocytes, 48 h; Potency, µM (top dose mostly 28.7 µM), actives largely listed as inhibitors; 5.9% of 310,000 active
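Luciferase-expressing parasites in RBCs, 2% Hct / 0.1% parasitemia final; RPMI 1640 + 0.5% Albumax; 37 C, 5% CO2, one generation; luminescence read-out, lower signal = inhibition.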
HCV inh = HCV inhibition | Huh7.5.1 HCVcc-Cre infection, luciferase reporter, 44 h | Potency, µM (doses to about 41.8 µM), most hits filed as inhibitors | 3.4% of 340,000 active | AID 651820
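Compounds are dispensed onto cells plated 4 h earlier at 1,000 per well, with HCVcc-Cre virus (about 0.5 moi) added next. Following 44 h of culture, luminescent signal is measured for 15 sec after 15 min with substrate at room temperature.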
Numbers stand for hits; i = inactive; ? = inconclusive; nt = no result shown. Unless noted, calls come from the whole dose curve; as a rule, active = well fitted curve in the direction sought with a large enough effect; inconclusive = small, poorly fitted or top-dose-only effect, or another doubt; inactive = no such curve, though single readings can be large; an effect the other way counts as inactive or inconclusive.

SMILES | HCMV inh | Sm TGR block | SARS PLpro yeast | Pf growth 96h | Pf growth 48h | HCV inh
CCc1sc(N(C(=O)Cc2ccccc2)c2ccccc2F)nc1-c1ccc(C)cc1 | ? | i | i | 10.4µM | ? | i
CCN(C(=O)c1cc2cc(Br)cc(OC)c2oc1=O)c1ccccc1 | i | ? | nt | nt | nt | nt
O=C(O)c1ccc2c3c(cccc13)C(=O)N(c1cccc3ccccc13)C2=O | i | i | i | i | i | i
COc1ccc2cc3c(N)nn(C(=O)c4ccc(OC)c(OC)c4)c3nc2c1 | i | i | i | i | i | nt
Cc1ccc(CS(=O)(=O)c2nc3c(c(N(C)C)n2)CCCC3)cc1 | -93 | i | i | ? | i | i
COc1ccc(/C=C(/C(=O)c2ccc(Cl)cc2Cl)n2cncn2)cc1 | i | i | i | i | i | i
Cc1ccc(S(=O)(=O)N(C)C)cc1NC(=O)COC(=O)Cc1ccsc1 | i | i | nt | i | i | i
COc1ccc(C(=O)c2c(C)c3cc(C)ccc3n2CC(O)CN2CCOCC2)cc1 (stereo not given) | i | i | i | 11.7µM | ? | i
Cc1[nH]c(=O)c(C(=O)/C=C/c2ccccc2F)c2c1CCCC2 | -102 | 100µM | i | 5.2µM | 3.3µM | 2.5µM
O=C(CSc1nnc(-c2ccco2)c(-c2ccco2)n1)c1ccccc1 | i | i | i | ? | i | 2.8µM
Cc1cccc(N2C(=O)C(CC(=O)Nc3ccccc3)N(C3CCCCC3)C2=O)c1 (stereo not given) | i | i | nt | nt | nt | nt
O=C(OCC(=O)N(C1CCCCC1)C1CCCCC1)c1ccc(O)cc1 | i | i | i | ? | 8.3µM | i
Cc1ccc2c(c1)C(c1ccccc1)N(C(=O)c1ccccc1F)CC(=O)N2 (stereo not given) | i | i | nt | nt | nt | nt
Cc1ccc(-c2cc(-c3ccc(C)cc3)[n+](-c3ccc(C(=O)O)cc3)c(-c3ccc(C)cc3)c2)cc1 | i | i | i | ? | nt | i
COc1ccc(C2/C=C\CNCC(=O)N2Cc2ccc(F)cc2)cc1 (stereo not given) | i | 40µM | i | i | ? | i
COc1ccc(C(=O)Nc2ccc(-c3nc4ncccc4o3)cc2C)cc1Br | i | i | nt | nt | nt | nt
Cc1ccccc1C(=O)NC(NC(=S)Nc1ccc(S(N)(=O)=O)cc1)C(Cl)(Cl)Cl (stereo not given) | i | i | i | ? | ? | i
O=C1OC(c2ccc(F)cc2)=C/C1=C\c1ccc(O)cc1 | i | 13µM | i | i | i | i
Cn1cccc1/C=N/NC(=O)c1cccnc1 | i | i | i | i | i | i
Nc1ccc2cc3[nH]c4cc(N)ccc4c3nc2c1 | -98 | nt | nt | nt | nt | 1.6µM
CCOC(=O)C1=CCN(S(=O)(=O)c2cccc(Cl)c2)C1c1cccc(Br)c1 (stereo not given) | i | nt | nt | nt | nt | nt
O=C(Cn1ncc2c3ccccc3n(Cc3ccccc3)c2c1=O)NCCCN1CCCC1=O | -67 | i | i | ? | ? | i
OC1CCN(c2cc(-c3ccccc3)nc3cc(-c4ccc(F)cc4)nn23)CC1 | i | nt | i | i | ? | i
Cn1c(=O)n(CC(N)=O)c(=O)c2c1nc(Br)n2Cc1ccccc1 | i | i | i | 2.1µM | i | i
Cc1[nH]c(=O)c(C#N)c(C)c1CCC(=O)NCc1ccc(Cl)cc1 | i | i | i | i | i | i
SMILES | HCMV inh | Sm TGR block | SARS PLpro yeast | Pf growth 96h | Pf growth 48h | HCV inh
CC1(C)OC(=O)NC1c1ccccc1 (stereo not given) | i | nt | nt | nt | nt | nt
CC(C)(C)c1ccc(C(=O)NNc2cc(N3CCCCC3)nc(N3CCCCC3)n2)cc1 | i | i | i | ? | 2.6µM | ?
CCN(CC)CC(O)COC(c1ccccc1)c1ccccc1 (stereo not given) | i | i | i | ? | ? | i
COc1ccc2cc3c(N)nn(C(=O)Cc4ccc(Cl)cc4)c3nc2c1 | -67 | i | i | i | nt | i
COc1cccc(-c2csc(N3CCN(C(=S)Nc4ccccc4Cl)CC3)n2)c1 | i | i | i | ? | 13µM | ?
O=C(COc1ccc(F)cc1)Nc1nc(-c2cccnc2)cs1 | i | nt | nt | nt | nt | nt
CSc1nc(SCC(=O)NCc2ccco2)c2c3c(sc2n1)CN(C)CC3 | i | nt | nt | nt | nt | i
CCOC(=O)Cn1c(=O)c2c(nc3n2CCCCN3c2ccc(OCC)cc2)n(C)c1=O | i | nt | nt | nt | nt | i
C[C@H](CO)N1C[C@H](C)[C@@H](CN(C)C(=O)Nc2cccc(Oc3ccccn3)c2)OCc2cn(nn2)CCCC1=O | i | nt | nt | nt | nt | nt
CC(C(=O)C12CC3CC(CC(C3)C1)C2)N1CCOCC1 (stereo not given) | i | i | i | 1.9µM | i | i
COCCNC(=O)c1c[nH]c2ccc(S(=O)(=O)N(C)c3ccc(C)c(C)c3)cc2c1=O | i | i | i | ? | nt | i
COc1cccc(N2CCN(c3ncnc4c3nc3n4CCCCC3)CC2)c1 | -99.3 | i | nt | nt | nt | nt
CC(=O)NC12CC3CC(C1)CC(C(=O)N1CCN(S(=O)(=O)c4ccc(C(C)C)cc4)CC1)(C3)C2 | i | i | i | 12µM | i | i
CCOC(=O)C(O)(c1ccc(NC(=O)c2ccc(Cl)c(Cl)c2)cc1)C(F)(F)F (stereo not given) | i | i | i | ? | 9.3µM | ?
CC(=O)c1ccc(N2CCN(c3ncnc4c3nc3n4CCCC3)CC2)cc1 | -86.0 | i | nt | nt | nt | nt
CCN(CC)CC#CCC(O)(c1ccccc1)C1CCCC1 (stereo not given) | i | i | i | i | ? | i
COc1nc(NC(C)(C)C)nc(Oc2ccc(=O)n(C)n2)n1 | i | i | i | 12µM | nt | i
Cc1cc(=O)oc2c1ccc1oc(/C(=N/O)c3ccccc3)c(C)c12 | i | i | i | nt | 1.7µM | 6.3µM
Cc1ccc(-c2cn3ccc(C)cc3n2)cc1 | ? | i | nt | nt | nt | nt
C[n+]1ccccc1/C=C/c1ccc(C#N)cc1 | i | 45µM | i | ? | i | i
Cc1ccc(N2CC(C(=O)Nc3ccc(S(=O)(=O)N4CCOCC4)cc3)CC2=O)cc1Cl (stereo not given) | i | i | i | i | ? | i
Cn1cccc1-c1nc2ccc(NC(=O)c3ccccc3)cc2[nH]1 | i | i | i | i | i | ?
O=[N+]([O-])c1cc(-c2nc(-c3ccccc3)no2)ccc1NCc1cccnc1 | i | i | nt | nt | nt | nt
